GALR2 blocker: GALR2 antagonists in receptor-expressing cells, primary screen; AID 828, 2007; antagonist mode; Galanin receptor type 2 (Homo sapiens), O43603; inhibition, % at 4 µM; 140,000 tested, 0.39% active; in the data active = inhibition above about 27%;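 also: cells stimulated with galanin 1-16 at roughly its EC80; 0% = agonist challenge control and 100% = basal control without agonist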
Target sequence (O43603 whole entry, looked up): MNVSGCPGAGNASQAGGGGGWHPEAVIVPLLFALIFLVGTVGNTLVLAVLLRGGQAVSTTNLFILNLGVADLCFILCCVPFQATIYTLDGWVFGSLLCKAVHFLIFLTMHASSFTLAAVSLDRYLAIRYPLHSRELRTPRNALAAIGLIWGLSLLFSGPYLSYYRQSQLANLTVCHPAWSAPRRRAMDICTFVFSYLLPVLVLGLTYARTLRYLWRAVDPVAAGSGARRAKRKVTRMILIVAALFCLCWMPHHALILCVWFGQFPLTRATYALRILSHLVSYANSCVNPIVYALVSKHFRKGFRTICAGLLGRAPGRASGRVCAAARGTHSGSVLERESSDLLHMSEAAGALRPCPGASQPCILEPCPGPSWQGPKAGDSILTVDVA
GALR2 agonist: GALR2 receptor agonists, primary screen, cell-based | activation, % (concentration not given with the values) | 140,000 tested, 0.48% active | GALR2-expressing cells, agonist activation read-out | Galanin receptor type 2 (Homo sapiens), O43603 | AID 803, 2007; in the data active = activation above about 5%, passing the limit was not always enough;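 also: 0% = vehicle buffer wells and 100% = reference agonist at full effect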
PostGolgi yeast: phenotypic screen on post-Golgi transport, primary screen; AID 739, 2007; 98,000 tested, 0.9% active; inhibition, % at 10 µM; post-Golgi transport phenotypic cell assay;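 also: yeast cells grown in 1536-well plates; yeast grown about 18 h at 30C before absorbance read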
S1P2 agonist: S1P2 receptor agonists, primary screen, cell-based; AID 729, 2007; Sphingosine 1-phosphate receptor 2 (Homo sapiens), O95136; 97,000 tested, 0.46% active; S1P2-expressing cell line, agonist reporter read-out; activation, % at 4.5 µM; in the data active = activation above about 16%;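 also: 0% = vehicle low control and 100% = maximal reference agonist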
S1P2 blocker: human S1P2 receptor antagonists, primary screen, cell-based; Sphingosine 1-phosphate receptor 2 (Homo sapiens), O95136; cell-based S1P2 antagonist assay, inhibition at 5 uM; inhibition, % at 5 µM; 97,000 tested, 0.21% active; in the data active = inhibition above about 45%;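 also: CRE beta-lactamase reporter cells expressing human S1P2 stimulated with S1P; 0% = agonist at EC80 alone and 100% = agonist plus reference antagonist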
PostGolgi ctrl: growth inhibition of yeast control strain, primary screen, counter-screen for post-Golgi transport modulator project. inhibition, % at 10 µM. 98,000 tested, 5% active. efflux-deficient yeast background strain, growth absorbance A615, 16 h. AID 738, 2007
GALR2 agon conf: GALR2 agonists, retest of hits, confirmation, cell-based. shares compounds with GALR2 agonist. AID 864, 2007. GALR2-expressing cells, agonist activation. 460 tested, 10% active. activation, % at 5.6 µM; in the data active = activation above about 8.4%;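 also: 0% = buffer-only vehicle wells and 100% = full reference agonist response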
BLA activ ctr: activators of NFAT-driven beta-lactamase reporter, confirmation, counter-screen for GALR2 agonist project, CHO NFAT-bla cells, FRET readout; shares compounds with GALR2 agonist; beta-lactamase FRET activation; activation, % at 5.6 µM; 460 tested, 10% active; AID 865, 2007;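 active = activation above the screen-wide mean activation plus 3 SD, cut at about 8% in these data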;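 also: 0% = DMSO with PBS wells and 100% = thapsigargin positive control wells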
Starred values were filed as active, the others as inactive; x = not tested or not shown. This is one part of a sample in which hits are shown more often than they occur. Rule as the data show it, unless noted: active = inhibition above about 30%; inactive = the rest.

SMILES	GALR2 blocker	GALR2 agonist	PostGolgi yeast	S1P2 agonist	S1P2 blocker	PostGolgi ctrl	GALR2 agon conf	BLA activ ctr
COC(=O)C1=CN(C2CC2)C=C(C(=O)OC)C1c1ccccc1OC	-3.0	10.5	-4.2	12.9	-28.1	10.5	0.7	2.9
CCOc1c(C)cc2[nH]c(CCC(=O)O)nc2c1C	-2.4	-1.3	-2.5	x	x	2.2	x	x
CN(C)CCNC(=O)NC(=O)c1ccc(Cl)cc1	4.8	20.6*	x	x	x	x	-0.8	-1.6
O=C(N/N=C/c1c(F)cccc1Cl)c1ccc(Cn2cc(Br)cn2)o1	14.5	40.0*	x	x	x	x	-0.7	-2.8
CN(C(=O)c1ccc(C(=O)N(C)C2CCCCC2)cc1)C1CCCCC1	-8.9	0.3	x	-0.6	-9.0	x	x	x
CCOc1cccc(SCc2noc(C(=O)NCCOC)c2C(=O)O)c1	-2.8	59.3*	0.3	-9.1	7.9	33.4*	-0.4	0.6
CCN(CC)CCNC(=O)c1ccc(N2CCCCC2)c(NS(=O)(=O)c2ccc(C)cc2)c1	-10.4	18.9*	7.4	-3.8	13.7	13.6	-0.4	-1.5
CCn1cnc2sc(C(=O)O)c(C)c2c1=O	5.9	-3.5	-8.5	-5.6	-14.7	1.5	x	x
Nc1c(C(=O)c2ccc(Cl)cc2)sc2c1c(=O)[nH]c(=O)n2-c1ccccc1	-15.3	22.1*	x	x	x	x	5.5	4.4
CCOC(=O)c1sc(NC(=O)Nc2ccccc2Cl)cc1C	8.8	12.8*	x	x	x	x	-0.3	-2.0
O=[N+]([O-])c1ccc(NC(=S)NCCc2ccccc2)cc1	15.7	-0.4	x	x	x	x	x	x
CCOC(=O)c1cccc(NC(=O)c2ccc(N(C)C)cc2)c1	-8.0	-0.7	x	x	x	x	x	x
COC(=O)[C@@H](NC(=O)O[C@@H]1C(=O)c2ccc(OC)cc2O[C@H]1c1cccc(C(F)(F)F)c1)C(C)C	-14.3	-1.0	x	x	x	x	x	x
COc1ccc(-c2cnnn2-c2ccc(NC(=O)c3ccco3)cc2)cc1OC	7.0	20.4*	2.6	7.2	-33.3	18.4	0.4	-0.9
Cc1ccc(CNC(=O)c2ccc3nc4[nH]c5ccccc5c4nc3c2)cc1	5.5	13.9*	x	x	x	x	8.7*	5.9
CCOc1ccc(OCCN2CCCCC2)cc1	-0.4	-1.8	x	x	x	x	x	x
CCCCOc1cccc(OCC(=O)Nc2nc3ccccc3[nH]2)c1	-11.5	-1.4	x	x	x	x	x	x
O=C(CCN1CCCCC1)c1ccccc1	2.2	-1.0	2.0	0.3	-20.5	4.8	x	x
Cc1cccc(C(=O)N2CCN(c3ccc(C(F)(F)F)cn3)CC2)c1C	11.4	-2.0	-0.4	-8.8	-3.8	22.4	x	x
COC(=O)c1cc(OC)c(OC)cc1NC(=S)N1CCN(c2ccccc2)CC1	9.4	-2.1	-5.8	-7.2	2.1	14.6	x	x
Cc1cccc(C)c1NC(=O)/C(=C/c1ccco1)c1ccccc1	-5.1	-1.8	-4.7	-2.7	-22.6	16.2	x	x
COC(=O)c1ccc(N2CCCCC2)c(NS(=O)(=O)c2ccc(C)cc2)c1	0.1	17.7*	17.4	-2.9	0.4	30.1*	-0.1	0.1
Cc1ccc(C(=O)c2no[n+]([O-])c2C(=O)c2ccc(C)cc2)cc1	-14.9	-1.7	x	x	x	x	x	x
C=CCN1C(=O)C(CC(=O)Nc2ccc(OC)cc2)N(Cc2ccco2)C1=S (configuration not stated)	13.0	16.2*	-1.9	-2.2	-11.4	9.4	-1.0	-2.2
COc1ccc(Nc2cc(C(=O)NCc3ccco3)c3ccccc3n2)cc1	9.8	9.7*	x	x	x	x	5.7	3.8
Cc1ccc(C(C)NC(=O)c2ccco2)cc1 (configuration not stated)	4.5	-1.4	x	-5.5	8.3	x	x	x
CC(C)c1ccc(C(=O)CC2(O)C(=O)N(CN3CCOCC3)c3ccccc32)cc1 (configuration not stated)	13.9	-1.1	-6.6	-8.5	18.3	-0.3	x	x
C=CCNC(=O)/C(C#N)=C/c1cn(-c2ccccc2)nc1-c1cccs1	9.5	13.5*	x	x	x	x	10.9*	4.9
COC(=O)c1ccc(NC(=O)CN2CCN(c3cccc(Cl)c3)CC2)cc1	-11.9	-0.8	3.3	-6.0	11.8	26.7	x	x

Assay outcomes as filed in PubChem.
